Drawing on article PMC12820563, “FoxP3 forms a head-to-head dimer in vivo and stabilizes its multimerization on adjacent microsatellites”, this text covers binding signal for 35 sequences.

In all, about 16,000 sequences were measured (“rpm ratio (pull-down/input)”: median about 0.94, highest 2% from about 1.7 on). For the sample, the highest values were picked, then their nearest neighbours and some sequences at random.

The test deals with T1, MBP-FoxP1dN (Mus musculus, UniProt P58462 326-579).
T1 sequence: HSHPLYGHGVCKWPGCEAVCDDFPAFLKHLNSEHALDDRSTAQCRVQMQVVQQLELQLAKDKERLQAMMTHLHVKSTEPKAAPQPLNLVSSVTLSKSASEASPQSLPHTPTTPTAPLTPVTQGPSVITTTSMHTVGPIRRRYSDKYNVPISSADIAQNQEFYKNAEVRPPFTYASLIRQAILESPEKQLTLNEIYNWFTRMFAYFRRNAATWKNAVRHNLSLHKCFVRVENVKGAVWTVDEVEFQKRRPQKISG
The test is described as follows: PD-seq (MBP pull-down with sequencing); 20 mM Tris-HCl pH 7.5, 100 mM NaCl, 1.5 mM MgCl2, 0.4 uM protein, 0.1 uM dsDNA library, 30 min, room temperature, amylose pull-down; high values mean tight binding. The conditions noted are these: protein: recombinant; tags: His6-MBP; chain copies: 2; dsDNA, one strand shown. Put shortly:
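Binding is reads-per-million enrichment of pull-down over input, with replicates pooled. It comes from 30 min room-temperature incubation in Tris pH 7.5 buffer with NaCl and MgCl2 of 0.4 µM His6-MBP-tagged, N-terminally truncated mouse FoxP3 or FoxP1 fragment from E. coli with 0.1 µM Klenow-filled degenerate double-stranded DNA library, followed by amylose resin capture, three washes and Illumina sequencing of the released DNA.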
For “GATGATTGTTCTCCCAGCTGATGAATTCCAGGCTTCGAGTAAACAAATTTTCCTAATCTTTCTGTTCAAGCGCCATCTAC”, the binding signal is 0.758 RPM ratio (pull-down/input).
Turning to “GATGATTGTTCTCCCAGCTGATGAATTCCGGGATTCGAGTAAACAAATTTTCCTAATCTTTCTGTTCAAGCGCCATCTAC”, the binding signal is 0.754 RPM ratio (pull-down/input).
To “GATGATTGTTCTCCCAGCTGATGAATTAATGTTGTCGAGTAAACAAATTTTCCTAATCTTTCTGTTCAAGCGCCATCTAC” belongs 2.64 RPM ratio (pull-down/input); to “GATGATTGTTCTCCCAGCTGATGAATTCTTTATATCGAGTAAACAAATTTTCCTAATCTTTCTGTTCAAGCGCCATCTAC”, 1.02 RPM ratio (pull-down/input).
To “GATGATTGTTCTCCCAGCTGATGAATTGATCTGATCGAGTAAACAAATTTTCCTAATCTTTCTGTTCAAGCGCCATCTAC” belongs 0.968 RPM ratio (pull-down/input); to “GATGATTGTTCTCCCAGCTGATGAATTTTGTTATTCGAGTAAACAAATTTTCCTAATCTTTCTGTTCAAGCGCCATCTAC”, 2.37 RPM ratio (pull-down/input).
To “GATGATTGTTCTCCCAGCTGATGAATTTCTATGATCGAGTAAACAAATTTTCCTAATCTTTCTGTTCAAGCGCCATCTAC” belongs 0.89 RPM ratio (pull-down/input); to “GATGATTGTTCTCCCAGCTGATGAATTAATTATTTCGAGTAAACAAATTTTCCTAATCTTTCTGTTCAAGCGCCATCTAC”, 1.12 RPM ratio (pull-down/input).
Take “GATGATTGTTCTCCCAGCTGATGAATTTCTTATCTCGAGTAAACAAATTTTCCTAATCTTTCTGTTCAAGCGCCATCTAC”: the binding signal is 0.829 RPM ratio (pull-down/input).
To “GATGATTGTTCTCCCAGCTGATGAATTTTTTTGCTCGAGTAAACAAATTTTCCTAATCTTTCTGTTCAAGCGCCATCTAC” belongs 0.948 RPM ratio (pull-down/input); to “GATGATTGTTCTCCCAGCTGATGAATTCGTCTACTCGAGTAAACAAATTTTCCTAATCTTTCTGTTCAAGCGCCATCTAC”, 0.938 RPM ratio (pull-down/input); to “GATGATTGTTCTCCCAGCTGATGAATTTGATTGATCGAGTAAACAAATTTTCCTAATCTTTCTGTTCAAGCGCCATCTAC”, 1.1 RPM ratio (pull-down/input).
As to “GATGATTGTTCTCCCAGCTGATGAATTGTTTGTTTCGAGTAAACAAATTTTCCTAATCTTTCTGTTCAAGCGCCATCTAC”, the binding signal was 2.72 RPM ratio (pull-down/input).
The same measure for “GATGATTGTTCTCCCAGCTGATGAATTCTGGAGATCGAGTAAACAAATTTTCCTAATCTTTCTGTTCAAGCGCCATCTAC”: 0.812 RPM ratio (pull-down/input); for “GATGATTGTTCTCCCAGCTGATGAATTGTTGACTTCGAGTAAACAAATTTTCCTAATCTTTCTGTTCAAGCGCCATCTAC”: 2.11 RPM ratio (pull-down/input).
The same measure for “GATGATTGTTCTCCCAGCTGATGAATTATACCTCTCGAGTAAACAAATTTTCCTAATCTTTCTGTTCAAGCGCCATCTAC”: 0.896 RPM ratio (pull-down/input); for “GATGATTGTTCTCCCAGCTGATGAATTCTGTATATCGAGTAAACAAATTTTCCTAATCTTTCTGTTCAAGCGCCATCTAC”: 1.67 RPM ratio (pull-down/input).
The same measure for “GATGATTGTTCTCCCAGCTGATGAATTGGGTGCTTCGAGTAAACAAATTTTCCTAATCTTTCTGTTCAAGCGCCATCTAC”: 0.861 RPM ratio (pull-down/input); for “GATGATTGTTCTCCCAGCTGATGAATTACGATTGTCGAGTAAACAAATTTTCCTAATCTTTCTGTTCAAGCGCCATCTAC”: 1.16 RPM ratio (pull-down/input); for “GATGATTGTTCTCCCAGCTGATGAATTCACCGCCTCGAGTAAACAAATTTTCCTAATCTTTCTGTTCAAGCGCCATCTAC”: 0.899 RPM ratio (pull-down/input).
Turning to “GATGATTGTTCTCCCAGCTGATGAATTATATAAATCGAGTAAACAAATTTTCCTAATCTTTCTGTTCAAGCGCCATCTAC”, the binding signal was 1.16 RPM ratio (pull-down/input).
To “GATGATTGTTCTCCCAGCTGATGAATTGAGGTCCTCGAGTAAACAAATTTTCCTAATCTTTCTGTTCAAGCGCCATCTAC” belongs 0.772 RPM ratio (pull-down/input); to “GATGATTGTTCTCCCAGCTGATGAATTTTCTTATTCGAGTAAACAAATTTTCCTAATCTTTCTGTTCAAGCGCCATCTAC”, 0.953 RPM ratio (pull-down/input).
For the sequence “GATGATTGTTCTCCCAGCTGATGAATTACTACTGTCGAGTAAACAAATTTTCCTAATCTTTCTGTTCAAGCGCCATCTAC”, the binding signal was 1.23 RPM ratio (pull-down/input).
As to “GATGATTGTTCTCCCAGCTGATGAATTTACTATTTCGAGTAAACAAATTTTCCTAATCTTTCTGTTCAAGCGCCATCTAC”, the binding signal was 1.55 RPM ratio (pull-down/input).
The same measure for “GATGATTGTTCTCCCAGCTGATGAATTTTTGCATTCGAGTAAACAAATTTTCCTAATCTTTCTGTTCAAGCGCCATCTAC”: 1.48 RPM ratio (pull-down/input); for “GATGATTGTTCTCCCAGCTGATGAATTCAATGCGTCGAGTAAACAAATTTTCCTAATCTTTCTGTTCAAGCGCCATCTAC”: 1.05 RPM ratio (pull-down/input).
To “GATGATTGTTCTCCCAGCTGATGAATTTTGTTTTTCGAGTAAACAAATTTTCCTAATCTTTCTGTTCAAGCGCCATCTAC” belongs 2.75 RPM ratio (pull-down/input); to “GATGATTGTTCTCCCAGCTGATGAATTCATGATGTCGAGTAAACAAATTTTCCTAATCTTTCTGTTCAAGCGCCATCTAC”, 1.21 RPM ratio (pull-down/input).
Take “GATGATTGTTCTCCCAGCTGATGAATTTCTTTATTCGAGTAAACAAATTTTCCTAATCTTTCTGTTCAAGCGCCATCTAC”: the binding signal was 0.979 RPM ratio (pull-down/input).
To “GATGATTGTTCTCCCAGCTGATGAATTCTTTTATTCGAGTAAACAAATTTTCCTAATCTTTCTGTTCAAGCGCCATCTAC” belongs 1.13 RPM ratio (pull-down/input).
To “GATGATTGTTCTCCCAGCTGATGAATTAAATAAATCGAGTAAACAAATTTTCCTAATCTTTCTGTTCAAGCGCCATCTAC” belongs 1.49 RPM ratio (pull-down/input); to “GATGATTGTTCTCCCAGCTGATGAATTAGTGAGATCGAGTAAACAAATTTTCCTAATCTTTCTGTTCAAGCGCCATCTAC”, 0.857 RPM ratio (pull-down/input); to “GATGATTGTTCTCCCAGCTGATGAATTATTTACCTCGAGTAAACAAATTTTCCTAATCTTTCTGTTCAAGCGCCATCTAC”, 1.86 RPM ratio (pull-down/input).
The same measure for “GATGATTGTTCTCCCAGCTGATGAATTTTGTGTATCGAGTAAACAAATTTTCCTAATCTTTCTGTTCAAGCGCCATCTAC”: 2.15 RPM ratio (pull-down/input).
